Source: the OligoGym collection

Molecular target: PEG10
Assay: pooled miR-30 sensor sort-seq; sequence = guide strand
Details: shRNA
Further: reference of the scale not given here.

Sequence | sensor-assay potency score (higher = more potent)
TTCTCTGGGAGGTCTTCTGGGC | -0.944
TTGTGCATCAGGTAGTGGGAGC | -1.26
TCAACTGAGAAATCCCTGGTGC | 0.598
TGCAATGTGAGGCAACACCAGC | -1.84
TTAAGTTGTTGATCTCTTCAGA | -0.104
TGTCAGCGTAGTGACCTCCTGT | -0.0667
TCTTTCTTTTTCTTCCTGCGTC | -0.141
TTGATCTCTTCAGAGAGCTCGT | 0.178

Molecular target: PEG3
Assay: as above
Details: shRNA

Sequence | sensor-assay potency score (higher = more potent)
TTATAGTATGACTCTTCTGAGA | -1.1
TTGATCGTGAATCGAGCCCTTC | -0.255
TTTGTCATCAGGGTCATCCTTC | 0.301
TTTCTTTTTAGCACGAGCCTTC | -0.635
TTCTTCTACCTGAATCTCTTGA | 0.127
TAATCTCTCTGATACTCGCTGA | -0.226
TTCACTGACAGCCACACTGTGG | -0.755
TTGATCTTCACCTTCTTCTGGG | 0.701
TTATCATCTGACATTCTGGGGA | 0.23
TTGTGTTGAGGTCTTCGCTGGT | 0.119
ATAACCTCTAGCATGAATCTTC | -0.113
TTCAATGAAATGTCCTTCCAGT | 0.297
